MARV entry inh = Marburg virus entry inhibition. Marburg virus pseudotyped entry inhibition, cell reporter. Potency, µM (doses to about 37.8 µM), for the others: top-dose activity change, negative = inhibition, usual class: inhibitors. AID 540276. hit rate 1.8% among 300,000; calls by dose curve; tested in HEK293 cells; further: potency means the concentration at half of the fitted maximal effect
Pf growth 48h = inhibits P. falciparum growth in the first generation, 48 h; P. falciparum luciferase growth in erythrocytes, 48 h; Potency, µM (series often up to 28.7 µM), without a hit: at the highest dose activity change, negative = inhibition, hits mostly inhibitors; hit rate 5.9% among 310,000; AID 504832; further: potency means the concentration at half of the fitted maximal effect
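Firefly luciferase activity from engineered P. falciparum reports growth; inhibitors lower the luminescent signal. Cultures contained 2% hematocrit erythrocytes at 0.1% final parasitemia.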
HCV inhibitor = blocks hepatitis C virus. Huh7.5.1 HCVcc-Cre infection, luciferase reporter, 44 h. Potency, µM (highest dose often 41.8 µM), without a hit: at the highest dose activity change, negative = inhibition, most hits filed as inhibitors. hit rate 3.4% among 340,000; further: potency means the concentration at half of the fitted maximal effect
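Seed cells (1,000/well) for 4 h; treat with compound and infect with HCVcc-Cre, moi about 0.5. Incubate 44 h, then detect luciferase activity.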
LASV entry inh = inhibitors of Lassa virus binding or cell entry | hit rate 1.2% among 300,000 | Potency, µM (doses to about 37.9 µM), without a hit: top-dose activity change, negative = inhibition, most hits filed as inhibitors | Lassa virus pseudotype entry inhibition, cell reporter; calls by dose curve; tested in HEK293 cells; further: potency means the concentration at half of the fitted maximal effect; nearly all actives have a fitted effect of over 50% in size
Pf growth 96h = P. falciparum growth inhibition at 96 hours; Potency, µM (highest dose often 28.7 µM), for inactives: at the highest dose activity change, negative = inhibition, usual class: inhibitors; hit rate 6.9% among 320,000; P. falciparum luciferase reporter growth, 96 h; further: potency means the concentration at half of the fitted maximal effect
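Two-generation exposure (96 h) targets delayed-death phenotype. Reporter parasites carrying integrated firefly luciferase, in red cells at 2% hematocrit and 0.05% parasitemia final, kept at 37 C, 5% CO2; luminescence loss indicates inhibition.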
HCMV antiviral = inhibitors of human cytomegalovirus. HFF cells, HCMV-luciferase reporter, 72 h; active compounds read low. hit rate 4.5% among 410,000. activity change, negative = inhibition, % at 57.5 µM; in the data active means activity change below about -60%; inconclusive means no clear call, values can overlap the other calls; inactive means above about -39%
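Two compound doses tested in HFFs infected with HCMV-luciferase, MOI 1 PFU/cell, 72 h at 37C. Lysate luminescence read with OneGlo; data normalized against buffer-only and 10uM Salinomycin inhibitor controls.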
Active calls of the source: *; u = inconclusive; x = no result given; [ ] = another dose, or the depositor's remark. This is a sample that favours compounds with a hit; in the whole collection about 14% have one here. Unless noted, the call rests on the fitted dose curve; in most records, active means well fitted inhibition curve with a large enough effect; inconclusive means small, poorly fitted or top-dose-only effect, or another doubt; inactive means no such curve, though single readings can be large or run the other way. On the % scale 0 is the no-effect control and ±100 the full control effect.

SMILES	MARV entry inh	Pf growth 48h	HCV inhibitor	LASV entry inh	Pf growth 96h	HCMV antiviral
COc1ccc(NC(=O)CN(Cc2ccccc2)S(=O)(=O)c2ccc3nc(C)sc3c2)cc1	x	x	x	-15%[46.1 µM]	x	-10
O=C(c1ccco1)c1cn(CC(=O)N2CCCCC2)c2ccccc12	1%	25%	-2%	-14%	1.7µM*	52
COc1ccc(C(=O)NCC(=O)N/N=C/c2ccco2)cc1OC	-21%[46.1 µM]	13%	-5%	4%[46.1 µM]	12%	13
Cc1cc(Cl)ccc1NC(=O)CN1CCC(C(O)(c2ccccc2)c2ccccc2)CC1	u	u	u	u	u	-67*
COc1ccc(NC(=O)Cn2nnc(C(=O)NCc3ccccc3)c2N)c(OC)c1	8.2µM*	13%	-20%	u	40%	-13
Cc1ncccc1C(=O)N1CCCC(c2cc(C(=O)Nc3ccc(C(C)(C)C)cc3)no2)C1 (stereo not given)	x	x	x	x	x	-18
C[C@H](CO)N1C[C@H](C)[C@H](CN(C)C(=O)Nc2cccc(F)c2)Oc2cc(C#CC3(O)CCCC3)ccc2S1(=O)=O	x	x	x	x	x	-4
CCCCCC(=O)N1C[C@H](n2cc(C3CC3)nn2)[C@@H](O)C[C@@H]1c1ccc(Cl)cc1	x	x	x	x	x	19
CCc1cc(=O)oc2c3c(cc(OCC(=O)Nc4cccnc4)c12)OC(C)(C)CC3	x	2.1µM*	10µM*	x	2.9µM*	-12
N#CCCn1cc(/C=N/NC(N)=S)c(-c2ccc(Br)cc2)n1	u	26%	u	-2%[46.1 µM]	-2%	-70*
Cc1ccccc1Nc1nc(N)nc(COC(=O)CCS(=O)(=O)c2ccccc2)n1	u	u	8%	-4%	-22%	51
CCc1ccc(C(O)(CNCc2ccccc2)c2ccccc2)cc1 (stereo not given)	x	u	-2%	x	u	93
COc1cccc(C(C(=O)NC2CCCC2)N(C(=O)c2ccco2)c2ccc(C(C)=O)cc2)c1OC (stereo not given)	8%[46.1 µM]	u	27%	-6%	-6%	-4
CC1(C(=O)NS(=O)(=O)c2cccs2)CCN1C(=O)CCc1ccc(Cl)cc1Cl (stereo not given)	x	x	x	x	x	-8
CCOC(=O)c1c(-c2ccc(F)cc2)csc1NC(=O)c1c(-c2ccccc2)noc1C	3.5µM*	u	u	8.9µM*	-1%	-68*
O=C(c1cccc(-n2cccc2)c1)N1CCN(S(=O)(=O)c2ccccc2Br)CC1	-4%[46.1 µM]	u	u	u	u	-16
COc1ccccc1NC(=O)c1ccc2c(O)c(S(=O)(=O)c3ccccc3)c(=O)[nH]c2c1	x	26%	3%	x	12µM*	-35
O=C(Cn1nnc2ccccc21)OCC(=O)c1ccccc1	14%	-7%	3%	-1%	4.1µM*	1
Cc1c(C(=O)N2CC(C)OC(C)C2)[nH]c2ccc(Br)cc12 (stereo not given)	-13%[46.1 µM]	u	-11%	u	13µM*	-10
CCC(C(=O)Nc1c(C)cccc1C)n1c(-c2ccc(-c3ccccc3)cc2)nc2ccccc21 (stereo not given)	x	x	x	x	x	-34
C=CCn1c(C)cc(C(=O)CSc2nc3ccccc3[nH]2)c1C	u	-79%	6.3µM*	4.6µM*	24%	-92*
Nc1ccc(S(=O)(=O)c2cc(O)c3ccccc3c2O)cc1	1%	x	-27%	16%	x	60
CCCn1c(SCC(=O)NCCCN2CCCC2=O)nc2ccccc2c1=O	x	x	14%	x	x	13
Cc1ccc(-c2nn(CC(=O)NC3CCCCC3)c3c2cnc2ccc(F)cc23)cc1C	x	x	x	u	x	30
Cc1ccc(-c2[nH]c(-c3ccc(Cl)cc3)nc2SCC(=O)NCC2CCCO2)cc1 (stereo not given)	3%	u	16%	8%	9.3µM*	31
SMILES	MARV entry inh	Pf growth 48h	HCV inhibitor	LASV entry inh	Pf growth 96h	HCMV antiviral
Cn1c(=O)c2[nH]c(C3CC3)nc2n(C)c1=O	10%	x	14%	-1%[46.1 µM]	x	2
CCCc1c(-c2cccc(F)c2)ncn1CCc1ccccc1OC	x	x	x	x	x	-74*
CN(C)Cc1csc(NC(=O)Nc2ccccc2-c2ccccc2)n1	x	x	x	x	x	-10
Cc1ccc(-c2nc3cc(Cl)ccc3o2)cc1NC(=O)c1cc2ccccc2o1	x	x	x	23%[46.1 µM]	x	95
CCOC(=O)C1(CCOc2ccccc2)CCN(Cc2ccccc2O)CC1	u	x	u	-6%[46.1 µM]	x	18
COc1ccc(C2c3sc(=O)[nH]c3SC3C4CCC(C4)C23)cc1OC (stereo not given)	u	u	15%	-32%	9.3µM*	-13
CCOC(=O)Cn1cc(C(=O)c2cccs2)c2ccccc21	u	31%	8.9µM*	3%	1%	100
CC(CC(=O)N(C)C1CCCCC1)S(=O)(=O)c1ccc2c(c1)NC(=O)CO2 (stereo not given)	x	13%	5%	x	7.4µM*	-26
CCCNC(=O)c1ccccc1NC(=O)c1ccc2c(c1)NC(=O)C(C)S2 (stereo not given)	x	u	4.5µM*	x	u	15
Cc1ccc(NC(=O)CNc2ccc(OC(C)C)cc2)c(C)c1	-27%	u	u	-3%	13µM*	12
CCN1CCN(C2=C(NS(=O)(=O)c3ccccc3)C(=O)c3ccccc3C2=O)CC1	x	5.9µM*	11µM*	x	2.9µM*	-62*
COc1ccc(-c2nc(NC(C)=O)sc2-c2ccc(OC)cc2)cc1	-3%[46.1 µM]	-27%	u	1%	3%	7
O=C(COC(=O)C1=Cc2ccccc2OC1)NCc1ccccc1	26%	0%	7%	-19%	u	-12
Cc1ccc(S(=O)(=O)Cn2nnnc2C(CC(C)C)N2CCN(c3ccccc3)CC2)cc1 (stereo not given)	-21%	7.4µM*	9%	-6%	33%	10
CC1C(=O)Nc2ccc(S(=O)(=O)NCc3ccc(N(C)C)cc3)cc2NC1=O (stereo not given)	u	x	x	-17%[46.1 µM]	x	20
Cc1nc(-c2ccc(S(=O)(=O)N3CCN(C4c5ccccc5-c5ccccc54)CC3)s2)cs1	u	u	-8%	1%	u	-14
CCOc1cccc(C(=O)Nc2ccc(-c3nc4cc(C)cc(C)c4o3)cc2)c1	29%[46.1 µM]	x	x	0%[46.1 µM]	x	4
Oc1ccccc1Oc1c(F)c(F)nc(N2CCCC2)c1F	u	u	-27%	4.6µM*	u	-13
O=C(O)C[C@@H]1CCCc2ccccc2[C@H]1O	38%	x	x	x	x	x
Cc1ccc(/C=c2\sc3nc(-c4ccco4)nn3c2=O)o1	-1%	10%	-5%	6%	u	x
O=C1c2ccccc2C(=O)c2c1oc(C(F)(F)F)c2C(=O)c1ccccc1	u	u	22µM*	u	0.13µM*	-98*
CCOC(=O)N1CCN(C(=O)C[C@@H]2C[C@@]3(C(=O)OCC)CCC=C3N(Cc3ccc(Cl)cc3Cl)C2=O)CC1	x	x	x	x	x	4
